T cruzi growth-1: blocks T. cruzi growth in NIH3T3 culture | T. cruzi beta-gal in NIH3T3, GalScreen luminescence, 90 h | inhibition, % at 8.34 µM | 77,000 tested, 5.9% active | AID 624255;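 active means mean inhibition above about 93%, with at least 55% of replicates each passing it, limit read from the data, passing the limit was not always enough; inconclusive means only one of those two conditions holds; inactive means neither condition holds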
C diff growth: C. difficile growth inhibition; 86,000 tested, 0.25% active; Clostridium difficile clinical isolate growth, OD600, 24 h; hits give low values; growth activity, negative = inhibition, % at 16 µg/mL (by protocol);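 active means mean growth activity at or below -80% and every replicate also at or below -80%; inconclusive means mean at or below -80% but some replicate above -80%; inactive means mean growth activity above -80%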
Pf Dd2 growth: inhibitors of Plasmodium falciparum Dd2 growth; P. falciparum Dd2 growth, SYBR Green, 72 h; hits give low values; activity change, % at 10 µM; 94,000 tested, 2.3% active; AID 1159554; in the data active means activity change below about -80%; inconclusive means no clear call, values can overlap the other calls
T cruzi growth-2: blocks T. cruzi growth in NIH3T3 host cells. shares compounds with T cruzi growth-1. T. cruzi beta-gal in NIH3T3, GalScreen luminescence, 90 h. inhibition, % at 8.35 µM. 5,600 tested, 72% active;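 active means mean replicate inhibition above about 95% and at least 55% of replicates individually reaching it, limit read from the data; inconclusive means only one of the two criteria is met; inactive means neither criterion is met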
T cruzi growth-3: Trypanosoma cruzi proliferation inhibition; AID 651740; inhibition, % at 2.09 µM; 5,600 tested, 21% active; shares compounds with T cruzi growth-1; T. cruzi beta-gal in NIH3T3, GalScreen luminescence, 90 h;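 active means mean inhibition above about 95%, with at least 55% of replicates also reaching it, limit read from the data; inconclusive means meets just one of the two conditions; inactive means meets neither condition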
NIH3T3 tox: kills mouse NIH/3T3 fibroblasts; shares compounds with T cruzi growth-1; NIH/3T3 viability, CellTiter-Glo ATP luminescence, 90 h; cytotoxicity (signal decrease), % at 8.35 µM; 5,600 tested, 14% active;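 active means mean signal decrease across replicates above about 35% based on untreated-well scatter, with enough replicates individually passing, limit read from the data; inconclusive means no rule stated though some were filed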
NIH3T3 tox 2: kills mouse NIH/3T3 fibroblasts. 5,600 tested, 56% active. NIH/3T3 viability, CellTiter-Glo ATP luminescence, 90 h. shares compounds with T cruzi growth-1. inhibition, % at 24.9 µM;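 active means mean loss of cell viability signal at or above a set limit, and enough replicates individually reaching it; inconclusive means meets only the mean limit or only the replicate share; inactive means meets neither condition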
Numbers stand for hits. Compounds with a hit are over-represented: about 6.8% of the library has one in this group of screens.

What do the screens show for `Cc1noc(C)c1S(=O)(=O)Nc1ccc2c(c1)C(=O)N([C@H](C)CO)C[C@H](C)[C@H](CN(C)Cc1ccc(C(F)(F)F)cc1)OCCCC[C@@H](C)O2`?
T cruzi growth-1: inconclusive; Pf Dd2 growth: inactive; T cruzi growth-2: 106; T cruzi growth-3: inactive; NIH3T3 tox: inactive; NIH3T3 tox 2: inconclusive

Results for O=C(Nc1ccc(Cl)cc1)N1C[C@H]2[C@@H](c3ccccc31)[C@@H](CO)N2CC1CCCC1 ?
T cruzi growth-1: 108; C diff growth: inactive; Pf Dd2 growth: inactive; T cruzi growth-2: 99; T cruzi growth-3: inactive; NIH3T3 tox: inactive; NIH3T3 tox 2: 50

What do the screens show for `C[C@@H]1CCCCO[C@H](CN(C)S(=O)(=O)c2cn(C)cn2)[C@@H](C)CN([C@@H](C)CO)C(=O)c2cc(NS(C)(=O)=O)ccc2O1`?
T cruzi growth-1: inactive; C diff growth: inactive; Pf Dd2 growth: inactive

Results for CO[C@H]1CN(C)C(=O)c2ccc(NC(=O)c3ccc(F)cc3)cc2OC[C@H](C)N(C(C)=O)C[C@@H]1C ?
T cruzi growth-1: inactive; Pf Dd2 growth: inactive

What do the screens show for `C[C@@H]1CCCCO[C@H](CN(C)S(=O)(=O)c2ccccc2)[C@@H](C)CN([C@@H](C)CO)C(=O)c2cc(NC(=O)Cc3ccccc3)ccc2O1`?
Pf Dd2 growth: inactive

What do the screens show for `CC(C)CC#Cc1cnc2c(c1)C(=O)N([C@H](C)CO)C[C@@H](C)[C@H](CN(C)Cc1ccc3c(c1)OCO3)O2`?
T cruzi growth-1: inactive; C diff growth: inactive; Pf Dd2 growth: inactive

Results for COc1ccc(S(=O)(=O)N2C[C@@H](O)COC[C@H]3O[C@H](CC(=O)N[C@@H]4CCN(Cc5ccccc5)C4)CC[C@@H]32)cc1 ?
T cruzi growth-1: inactive; C diff growth: inactive

Results for C[C@@H]1CN([C@H](C)CO)S(=O)(=O)c2ccc(C#CC3CC3)cc2O[C@@H]1CN(C)Cc1cccc(F)c1 ?
C diff growth: inactive; Pf Dd2 growth: inactive

How did CCCC#Cc1ccc([C@H]2[C@@H](CO)N3CCCCN(Cc4cccnc4)C[C@H]23)cc1 do in these assays?
T cruzi growth-1: inconclusive; C diff growth: inactive; Pf Dd2 growth: inactive; T cruzi growth-2: 108.2; T cruzi growth-3: inactive; NIH3T3 tox: inactive; NIH3T3 tox 2: 102.4

What do the screens show for `C[C@@H]1CCCCO[C@@H](CN(C)C(=O)Nc2ccc(F)cc2)[C@@H](C)CN([C@H](C)CO)C(=O)c2cc(NC(=O)C3CCCCC3)ccc2O1`?
T cruzi growth-1: inactive; C diff growth: inactive; Pf Dd2 growth: inactive

What do the screens show for `Cc1ccc(S(=O)(=O)N2C[C@@H](O)COC[C@H]3O[C@@H](CC(=O)N[C@H]4CCN(Cc5ccccc5)C4)CC[C@@H]32)cc1`?
T cruzi growth-1: 98.9; Pf Dd2 growth: inactive; T cruzi growth-2: 106.0; T cruzi growth-3: inactive; NIH3T3 tox: inactive; NIH3T3 tox 2: inactive

How did CO[C@@H]1CN(C)C(=O)c2ccc(NS(C)(=O)=O)cc2OC[C@H](C)N(C(=O)C2CCOCC2)C[C@@H]1C do in these assays?
T cruzi growth-1: inactive; Pf Dd2 growth: inactive

How did C[C@@H]1CN([C@@H](C)CO)S(=O)(=O)c2ccc(C#CC3CC3)cc2O[C@H]1CN(C)CC1CCOCC1 do in these assays?
T cruzi growth-1: 109; C diff growth: inactive; Pf Dd2 growth: inactive; T cruzi growth-2: inactive; T cruzi growth-3: inactive; NIH3T3 tox: 65; NIH3T3 tox 2: 89

How did C[C@@H]1CCCCO[C@H](CN(C)S(=O)(=O)c2ccccc2)[C@H](C)CN([C@H](C)CO)C(=O)c2cc(NC(=O)Cc3ccccc3)ccc2O1 do in these assays?
Pf Dd2 growth: inactive

How did O=C(c1ccc2c(c1)OCO2)N1CCCCN2[C@H](CO)[C@@H](c3ccc(-c4ccccc4)cc3)[C@@H]2C1 do in these assays?
T cruzi growth-1: 115; C diff growth: inactive; Pf Dd2 growth: inactive; T cruzi growth-2: 99; T cruzi growth-3: inactive; NIH3T3 tox: 52; NIH3T3 tox 2: 88

What do the screens show for `Cc1noc(C)c1NC(=O)N(C)C[C@H]1Oc2ccc(NC(=O)CCN3CCOCC3)cc2C(=O)N([C@H](C)CO)C[C@H]1C`?
T cruzi growth-1: inactive; C diff growth: inactive; Pf Dd2 growth: inactive

Results for C[C@@H]1CN([C@@H](C)CO)S(=O)(=O)c2ccc(C3=CCCC3)cc2O[C@@H]1CN(C)C(=O)c1ccccn1 ?
T cruzi growth-1: inactive; C diff growth: inactive; Pf Dd2 growth: inactive

How did C[C@@H]1CN([C@H](C)CO)C(=O)Cc2cc(N(C)C)ccc2O[C@H]1CN(C)Cc1ccc(C(=O)O)cc1 do in these assays?
T cruzi growth-1: inactive; C diff growth: inactive; Pf Dd2 growth: inactive

How did COc1ccc(S(=O)(=O)Nc2cccc3c2O[C@H](CN(C)S(=O)(=O)c2ccc(F)cc2)[C@@H](C)CN([C@H](C)CO)C3=O)cc1 do in these assays?
T cruzi growth-1: inactive; C diff growth: inactive; Pf Dd2 growth: inactive

How did C[C@H](O)C#Cc1ccc([C@H]2[C@H]3CN(S(=O)(=O)c4ccccc4)CCCCN3[C@H]2CO)cc1 do in these assays?
T cruzi growth-1: inconclusive; C diff growth: inactive; Pf Dd2 growth: inactive; T cruzi growth-2: 97.1; T cruzi growth-3: inactive; NIH3T3 tox: inactive; NIH3T3 tox 2: inactive

How did COc1ccccc1C#Cc1ccc2c(c1)O[C@H](CN(C)Cc1cncnc1)[C@H](C)CN([C@@H](C)CO)S2(=O)=O do in these assays?
T cruzi growth-1: inactive; C diff growth: inactive; Pf Dd2 growth: inactive

How did Cc1noc(C)c1S(=O)(=O)Nc1ccc2c(c1)C(=O)N([C@H](C)CO)C[C@@H](C)[C@@H](CN(C)Cc1ccc(C(=O)O)cc1)OCCCC[C@H](C)O2 do in these assays?
T cruzi growth-1: inactive; C diff growth: inactive; Pf Dd2 growth: inactive

How did CC(C)CC#Cc1cnc2c(c1)C(=O)N([C@H](C)CO)C[C@H](C)[C@@H](CN(C)Cc1ccccc1F)O2 do in these assays?
T cruzi growth-1: 103.2; C diff growth: inactive; Pf Dd2 growth: inactive; T cruzi growth-2: 110.7; T cruzi growth-3: inactive; NIH3T3 tox: inactive; NIH3T3 tox 2: 102.8

How did C[C@H]1CCCCO[C@@H](CN(C)S(=O)(=O)c2ccccc2)[C@@H](C)CN([C@@H](C)CO)C(=O)c2cc(N(C)C)ccc2O1 do in these assays?
T cruzi growth-1: 106.9; C diff growth: inactive; Pf Dd2 growth: inactive; T cruzi growth-2: inactive; T cruzi growth-3: inactive; NIH3T3 tox: inactive; NIH3T3 tox 2: inactive

What do the screens show for `C[C@H](CO)N1C[C@H](C)[C@H](CN(C)Cc2ccc(C(=O)Nc3ccccc3N)cc2)Oc2ccc(NC(=O)Nc3ccccc3)cc2C1=O`?
T cruzi growth-1: inactive; C diff growth: inactive; Pf Dd2 growth: inactive

How did CCCN(C)C[C@H]1Oc2cc(-c3cccc(F)c3)ccc2S(=O)(=O)N([C@H](C)CO)C[C@H]1C do in these assays?
C diff growth: inactive; Pf Dd2 growth: inactive
